Compound activity deposited in PubChem BioAssay by National Center for Advancing Translational Sciences (NCATS).
MCF10A rerep – DNA re-replication induction in MCF 10a cells; AID 624296; Potency, µM (titrated, usually from 46.1 µM), for inactives: at the top dose activity, positive = re-replication, hits mostly activators; actives 2.9% (n = 350,000); MCF 10A DNA re-replication, Hoechst nuclear intensity, 48 h; further: % of control where 0% means no effect; nearly all actives have a fitted effect of over 50% in size
KB-3-1 tox – kills parental KB-3-1 adenocarcinoma cells. KB-3-1 viability, CellTiter-Glo ATP luminescence, 72 h. Potency, µM (highest dose often 46.1 µM), actives largely listed as cytotoxic. actives 1.4% (n = 400,000); further: on the % scale 0 is the no-effect control and ±100 the full control effect; nearly all actives have a fitted effect of over 60% in size
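Screening of KB-3-1 cells (DMEM, 10% FBS, phenol-red free) ran from lowest to highest compound concentration; after 72 h at 37 °C viability was read luminescently and curves fitted.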
RORgamma inh – inhibitors of mouse ROR gamma transcriptional activity; P51450; Drosophila S2 Gal4-RORgamma UAS-luciferase reporter, 20 h; Potency, µM (titrated, usually from 53.6 µM), for the others: top-dose activity change, negative = inhibition, usual class: inhibitors; actives 5.4% (n = 310,000); AID 2551; further: on the % scale 0 is the no-effect control and ±100 the full control effect; nearly all actives have a fitted effect of over 60% in size
Target sequence (P51450 whole entry, looked up, the tested form may be a part): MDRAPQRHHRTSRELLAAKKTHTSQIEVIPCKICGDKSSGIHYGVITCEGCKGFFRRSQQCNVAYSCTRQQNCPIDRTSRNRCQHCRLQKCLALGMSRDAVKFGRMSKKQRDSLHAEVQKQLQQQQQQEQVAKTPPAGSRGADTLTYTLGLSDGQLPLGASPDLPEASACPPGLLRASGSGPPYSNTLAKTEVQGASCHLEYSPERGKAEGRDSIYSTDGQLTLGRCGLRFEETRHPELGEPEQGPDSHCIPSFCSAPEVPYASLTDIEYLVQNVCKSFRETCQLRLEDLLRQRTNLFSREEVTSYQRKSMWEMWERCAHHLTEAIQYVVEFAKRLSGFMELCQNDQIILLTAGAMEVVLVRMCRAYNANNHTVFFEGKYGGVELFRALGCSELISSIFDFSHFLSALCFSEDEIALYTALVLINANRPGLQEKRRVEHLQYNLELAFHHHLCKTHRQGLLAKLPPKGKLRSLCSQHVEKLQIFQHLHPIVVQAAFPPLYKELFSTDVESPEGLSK
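Drosophila S2 cells stably expressing Gal4-DBD/mouse RORγ fusion under metallothionein promoter plus UAS-luciferase; compound 1 h, then 700 uM CuSO4 induction for 20 h at ambient temperature; inhibition read as reduced luminescence.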
KB-V1 cytotox – KB-V1 MDR subline cytotoxicity. KB-V1 MDR cells viability, CellTiter-Glo, 72 h. actives 3.4% (n = 400,000). Potency, µM (highest dose often 46.1 µM), hits mostly cytotoxic; further: on the % scale 0 is the no-effect control and ±100 the full control effect; nearly all actives have a fitted effect of over 60% in size
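Readout: CellTiter-Glo luminescence, 10 min after addition. Cells: KB-V1 MDR subline, 72 h at 37 degrees C with compound. Analysis: corrected, normalized data fitted to concentration-effect curves.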
SW480 rerep – induces DNA re-replication in SW480 colon adenocarcinoma cells. SW480 DNA re-replication, Hoechst DNA content imaging, 48 h. Potency, µM (highest dose often 46.1 µM), for the others: at the highest dose re-replication activation, hits mostly activators. actives 1.8% (n = 340,000); further: % of control where 0% means no effect; nearly all actives have a fitted effect of over 55% in size
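Quantitative HTS format with DMSO vehicle controls; 48 hr drug incubation at 37 C, then 40 min Hoechst staining and scanning imager measurement at 405 nm excitation.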
Gal4-VP16 FLuc – inhibits Gal4-VP16 luciferase reporter, ROR gamma counter-screen; actives 3.5% (n = 310,000); AID 2546; Drosophila S2 Gal4-VP16 UAS-luciferase, luminescence, 20 h; Potency, µM (series often up to 53.6 µM), for the others: top-dose activity, negative = inhibition, usual class: inhibitors;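 further: Gal4-VP16 expression switched on by copper sulfate through the metallothionein promoter; on the % scale 0 is the no-effect control and ±100 the full control effect; nearly all actives have a fitted effect of over 50% in size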
* hit, by the source's call; i = inactive; ? = inconclusive; . = no result given; [ ] = remark or other dose. Hits are enriched below; roughly 10% of the tested compounds scored in any of these assays. The call rests on the fitted dose curve; in most records, active means well fitted curve in the direction sought with a large enough effect; inconclusive means small, poorly fitted or top-dose-only effect, or another doubt; inactive means no such curve, though single readings can be large; an effect the other way counts as inactive or inconclusive. Potency means the concentration at half of the fitted maximal effect.

SMILES	MCF10A rerep	KB-3-1 tox	RORgamma inh	KB-V1 cytotox	SW480 rerep	Gal4-VP16 FLuc
COc1ccc(NC(=O)N2CCc3c([nH]c4ccc(OC)cc34)C2c2ccc(OC)cc2)cc1 (configuration not stated)	.	i	.	i	.	.
S=C(NCCc1ccncc1)Nc1ccccc1	5%	i	-16%	i	-1%	-1%
Cc1noc(Cn2c(=O)c3cc4c(cc3n(CC(=O)Nc3ccccc3F)c2=O)OCO4)n1	.	i	.	i	.	.
Cc1ccccc1OCc1occc1C(=O)Nc1cccc(-n2cnnn2)c1	-6%	16µM*	17%	?	-3%	-8%
CC(=O)Nc1ccc(NC(=O)CSc2nnc(NC(=O)c3cccc(F)c3)s2)cc1	7%	i	13µM*	i	-16%	?
CCN(CC)S(=O)(=O)c1ccc2c(c1)N(CC(=O)NCCCN1CCN(c3cc(C)ccc3C)CC1)C(=O)CO2	.	i	.	?	.	.
O=C(NC(=S)Nc1ccc(N2CCOCC2)cc1)c1cccc(Cl)c1	?	i	2.5µM*	i	-7%	11µM*
CCOc1ccc(-c2nnc(-c3ccccc3)o2)cc1	?	i	10µM*	i	-3%	?
Cc1ccc(-n2[nH]c(C)c(/C=N/NC(=O)c3ccc(O)cc3O)c2=O)cc1	2%	i	2.5µM*	i	8.2µM*	7.1µM*
CCOc1ccccc1NC(=O)c1c(NC(=O)c2cccc(C)c2)sc2c1CCC2	.	i	.	i	.	.
Cc1ccc2nc(/N=C(\N)NC(=O)NC3CCCCC3)nc(C)c2c1	?	?	-67%	?	?	7.1µM*
C1CN(CCN2CCOCC2)CCN1	?	i	10%[1.91 µM]	i	-80%	-2%
COC(=O)c1ccc(NC(=O)CSc2nnc(-c3ccccc3Br)n2-c2ccccc2)cc1	2%	i	.	i	?	.
CCCCNC(=O)[C@@H]1CC=C[C@@H]2CCN(Cc3ccccc3)C(=O)[C@@H]21	.	i	.	i	.	.
CC(=O)c1cccc(NC(=O)c2cc(-c3ccco3)on2)c1	7%	i	-25%	i	-13%	-1%
COc1cc(C(=O)Nc2nc3c(s2)Cc2c(Br)ccc(OC)c2-3)cc(OC)c1OC	.	i	.	i	.	.
CCOc1ccc(/C=N\NC(=O)CC(=O)NCCc2ccccc2)cc1	-1%	i	.	i	-10%	.
COc1cccc(N2CCN(C(=S)Nc3cc(C)cc(C)c3)CC2)c1	11µM*	i	4µM*	?	?	-2%
Cc1ccc(NC(=S)Nc2cccnc2)c(S(=O)(=O)N2CCCCC2)c1	?	?	?	i	-6%	16µM*
CCC(Sc1nc2sc(C(=O)OC)c(C)c2c(=O)n1N)C(=O)NCC1CCCO1 (configuration not stated)	-11%	i	?	16µM*	-7%	-1%
Cc1c(C(=O)Nc2ccc(F)cc2F)nnn1-c1ccccc1Br	.	i	.	i	.	.
O=C(/C=C/c1cccs1)Nc1ccc(Br)cn1	?	1.3µM*	-2%	0.37µM*	?	-7%
COc1ccc(Cn2c3nc4ccccc4nc3c3c(=O)n(Cc4ccco4)cnc32)cc1	.	.	10µM*	.	.	?
CC(C)Oc1cc(F)ccc1-c1cc(C(=O)NCc2ccccn2)[nH]n1	.	i	.	?	.	.
Cc1ccc(Cl)cc1NC(=O)NCc1cccnc1	0%	i	-13%	i	18µM*	1%
SMILES	MCF10A rerep	KB-3-1 tox	RORgamma inh	KB-V1 cytotox	SW480 rerep	Gal4-VP16 FLuc
Cc1[nH]n2c(=O)cc(-c3ccccc3Cl)nc2c1-c1ccccc1	.	6.5µM*	.	i	.	.
CN(C)c1ccc(C=NC2CCc3ccccc32)cc1 (configuration not stated)	.	i	.	i	.	.
C/C(CCN1CCCc2nc(C)c(C)cc21)=N\O[C@@H](C)CN1CCCc2nc(C)c(C)cc21	.	.	3%[10 µM]	.	.	4%[10 µM]
COc1ccc(N/C=C\C(=O)c2ccc3c(c2)OCO3)cc1OC	15%	i	?	i	3%	-12%
COCCn1c(C)cc(C2=NNC(=NC(C)(C)C)SC2)c1C	?	i	0%	i	?	?
C=CCNc1nnc(Cc2ccc(C(C)C)cc2)c(=O)[nH]1	?	15µM*	20%	i	?	11%
Cc1ccc(OCCCCn2ccnc2)c(Cl)c1	2%	i	11µM*	21µM*	0%	?
CCc1nc(SCC(=O)c2ccc3c(c2)OCCO3)c2ccccc2n1	?	?	-15%	?	?	?
Nc1nc(=O)n(C2OC(CO)C(O)C2O)cc1Cl (configuration not stated)	.	.	-19%	.	.	-13%
Cc1onc(-c2c(F)cccc2Cl)c1C(=O)Nc1nc2ccccc2[nH]1	2%	?	2.8µM*	?	?	?
Cc1c(Cl)cccc1NC(=S)NCCC(C)C	8%	i	4.5µM*	i	?	6.3µM*
Cc1cccc(-n2cnc3c(c2=O)c2nc4ccccc4nc2n3Cc2ccco2)c1	?	?	?	i	14%	-28%
CCOc1ccc(-c2nc(CSCC(=O)N3CCN(c4ccc(F)cc4)CC3)c(C)o2)cc1	.	i	.	i	.	.
Cc1ccc2[nH]c3c(=O)n(CC(=O)Nc4ccccc4N4CCN(C)CC4)ncc3c2c1	?	i	-18%	i	21µM*	-3%
Cc1ccc2[nH]c(=O)c3cc(C(=O)NCc4cccc(Cl)c4)sc3c2c1	.	i	.	i	.	.
CCC(=O)NC1=C(Cl)C(=O)C(NC(=O)CC)=C(Cl)C1=O	?	i	2.8µM*	i	13%	7.1µM*
O=S(=O)(NCc1ccccc1)c1ccc(NC(=S)NCc2ccco2)cc1	-2%	i	?	?	-3%	-16%
N#Cc1c(Nc2ccccc2Cl)s[nH]c1=O	?	i	1.3µM*	?	?	3.2µM*
COc1ccc(/C(C)=N/Nc2ncc(Cl)cc2Cl)c(O)c1	16µM*	i	0.11µM*	?	?	0.79µM*
